Source: PubChem BioAssay (National Center for Advancing Translational Sciences (NCATS))
VP16 counter = Gal4-VP16 reporter inhibition counter-screen; Drosophila S2 Gal4-VP16 UAS-luciferase, luminescence, 20 h; Potency, µM (doses to about 53.6 µM), inactives show at the top dose activity, negative = inhibition, hits mostly inhibitors; 3.5% of 310,000 active;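 further: Gal4-VP16 expression switched on by copper sulfate through the metallothionein promoter; on the % scale 0 is the no-effect control and ±100 the full control effect; nearly all actives have a fitted effect of over 50% in size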
ClpP mod = qHTS Assay for Activators of ClpP; purified B. subtilis ClpP, FRET peptide cleavage, 20 min; Potency, µM (highest dose often 57.5 µM), without a hit: at the highest dose activity change, negative = active; 1.9% of 340,000 active; AID 651965, 2013; active means well fitted falling curve with a large enough effect; inconclusive means small, poorly fitted or top-dose-only effect; inactive means no such curve, though single readings can be large or run the other way; further: the source files actives as falling curves though it sought activators and does not explain the sign; nearly all actives have a fitted effect of over 65% in size
Target sequence (P80244 whole entry, looked up): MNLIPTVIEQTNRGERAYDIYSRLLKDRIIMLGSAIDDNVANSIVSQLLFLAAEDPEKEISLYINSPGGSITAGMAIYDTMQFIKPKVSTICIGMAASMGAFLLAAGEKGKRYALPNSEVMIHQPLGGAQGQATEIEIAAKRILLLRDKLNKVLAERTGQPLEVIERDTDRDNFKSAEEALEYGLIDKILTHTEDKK
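Buffer: 100 mM Tris/HCl pH8, 100 mM KCl, 0.05% low protease BSA, 2.5% glycerol, 0.01% Tween-20. ClpP 10 microg/mL final; 20 min RT; delta FRET normalized to ADEP and DMSO controls.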
Sfp PPTase inh = blocks B. subtilis Sfp PPTase activity | Q9F4F7 | Biochemical Sfp PPTase activity, qHTS | Potency, µM, for the others: largest response in the series, negative = inhibition, most hits filed as inhibitors | 3.5% of 310,000 active | AID 1490;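 further: the enzyme is Sfp with the accession as filed and its product quenches rhodamine fluorescence; 0% = enzyme reaction without inhibitor and -100% = no enzyme wells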
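After 15 min at room temperature with compound, 15 nM Sfp received 5 uM rhodamine-CoA plus 12.5 uM BHQ-2-ybbR (50 mM Hepes pH 7.6, 10 mM MgCl2). Rate came from the fluorescence difference over 30 min, ex 525/em 598 nm.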
Epigenetic reg = derepresses silenced GFP reporter in murine cells; murine LDR cells, GFP reporter derepression, 30 h; Potency, µM (doses to about 53.9 µM), inactives show top-dose GFP activation, actives largely listed as activators; 0.2% of 280,000 active; further: % of control where 0% means no effect; nearly all actives have a fitted effect of over 60% in size
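In this reporter-derepression format, murine cells bearing a silenced integrated CMV-GFP locus incubate with test compound (30 h, 37 C), then are washed and imaged; fluorescent objects of 20–120 um count as induced cells.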
PINK1 expr mod = modulators of PINK1 expression. PINK1 immunofluorescence, high-content cytometry, 24 h. Potency, µM (highest dose often 76.6 µM), for inactives: at the top dose activation (PINK1 increase), most hits filed as activators. 0.2% of 410,000 active. AID 624263; active means well fitted activation curve with a large enough effect; inconclusive means small, poorly fitted or top-dose-only effect; cell line not stated here; further: % of control where 0% means no effect; nearly all actives have a fitted effect of over 65% in size
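PINK1 protein level read as immunofluorescence by microplate cytometer in a fixed, stained stable cell line after 24 h exposure to five compound concentrations, with CCCP as control.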
RORgamma inh = ROR gamma (mouse) transcription inhibition; P51450; Drosophila S2 Gal4-RORgamma UAS-luciferase reporter, 20 h; Potency, µM (top dose mostly 53.6 µM), for the others: top-dose activity change, negative = inhibition, most hits filed as inhibitors; 5.4% of 310,000 active; further: on the % scale 0 is the no-effect control and ±100 the full control effect; nearly all actives have a fitted effect of over 60% in size
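Compounds are pin-transferred onto Drosophila Schneider cells expressing a copper-inducible Gal4–ROR gamma transactivation domain fusion. After 1 hr, copper sulfate is added to 700 uM final; luciferase is read 20 hr later.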
An asterisk follows results filed as active; ? = inconclusive; . = not tested or not shown; [ ] = another dose, or the depositor's remark. Sampled rows, rich in hits. Any-hit rate of the full collection: about 8.1%. Unless noted, the call rests on the fitted dose curve; in most records, active means well fitted curve in the direction sought with a large enough effect; inconclusive means small, poorly fitted or top-dose-only effect, or another doubt; inactive means no such curve, though single readings can be large; an effect the other way counts as inactive or inconclusive. Potency means the concentration at half of the fitted maximal effect.

SMILES | VP16 counter | ClpP mod | Sfp PPTase inh | Epigenetic reg | PINK1 expr mod | RORgamma inh
COc1ccc(Cl)cc1NC(=O)COC(=O)CC(C)(C)CC1=NS(=O)(=O)c2ccccc2N1 | . | -2.1% | . | 2.1% | 0.5% | .
CC(=O)N1CCN(c2ccc(Oc3ccc([N+](=O)[O-])c(C(F)(F)F)c3)cc2)CC1 | 7.08µM* | . | -11.0% | . | 0.6% | ?
O=C(CC(=O)c1ccccc1O)c1cccc(F)c1 | ? | -1.6% | 18.9% | -1.1% | 1.4% | 7.08µM*
Cc1ccc(N(C)S(=O)(=O)c2cccc(C(=O)Nc3nc4ccccc4[nH]3)c2)cc1 | 1.12µM* | -26.6% | 13.6% | 4.1% | 3.9% | 1.26µM*
Cc1ccccc1-n1c(Cc2cccs2)n[nH]c1=S | ? | -0.9% | ? | -2.3% | -0.5%[38.3 µM] | 1.41µM*
CCOc1ccc(-c2cc(C(=O)N3CCCC3)c3ccccc3n2)cc1 | 17.4% | 14.1µM* | -0.2% | . | 14.2% | -4.1%
COC(=O)c1cc2sccc2n1Cc1ccc(F)cc1Cl | . | -21.5% | . | 2.2% | 2.1% | .
C=CCNc1ncnc2c1[nH]c1ccccc12 | ? | 28.2µM* | -1.5% | -0.9% | -0.7% | 38.2%
Cc1ccc(NC(=S)NC2CC3CCCC(C2)N3Cc2cccs2)cc1 (stereo not drawn) | ? | -9.0% | 17.8% | -1.9% | . | 4.47µM*
COC(=O)c1c(-c2ccccc2)csc1N | -6.1% | -0.9% | ? | -0.7% | 1.7% | 31.8%
COCCCNC(=O)c1c(NC(=O)C2COc3ccccc3O2)sc2c1CCCC2 (stereo not drawn) | -24.9% | -3.7% | -8.1% | 2.3% | 7.8% | 0.0%
Cc1cc(C)n(-c2nc(C)c(C)c(=O)n2CC(=O)Nc2ccc(OC(F)(F)F)cc2)n1 | . | 2.7% | . | 10.0% | 1.0% | .
O=c1c2ccccc2cnn1Cc1nnc(-c2cccs2)o1 | 14.9% | . | 9.1% | . | 2.6% | 16.0%
CS(=O)(=O)c1ccc2c(c1)sc1nc(=O)c(/C=C3/C=CC(=O)C(O)=C3)c(N)n12 | 1.9% | . | 31.6µM* | -2.4% | -1.3% | -23.3%
Fc1ccc(NC(=S)Nc2ccc(Br)cc2)cc1 | ? | 28.2µM* | 6.9% | 0.0% | ? | ?
O=C(Cn1ncc2c(=O)oc3ccccc3c21)N1CCN(c2ccc(Cl)cc2)CC1 | . | -1.5% | . | 2.8% | 1.6% | .
COc1ccc(OCC(=O)NCCS(=O)(=O)N2CCN(c3cccc(Cl)c3)CC2)cc1 | . | -1.3% | . | 0.0% | 0.2% | .
COc1cc(C(=O)N/N=C/c2ccsc2C)cc(OC)c1OC | ? | -0.5% | 17.5% | 1.1% | 4.8% | 12.6µM*
Cc1sc2ncnc(N/N=C/c3ccccc3O)c2c1C | 15.8µM* | -5.8% | -4.1% | -1.0% | -0.7% | 7.94µM*
CCCNC(=O)Cn1nc(-c2ccc(F)cc2)c2cnc3ccc(F)cc3c21 | . | -6.3% | . | 0.0% | 0.4% | .
COc1ccc(S(=O)(=O)N2CCCCC2)cc1NC(=S)Nc1cccc(Cl)c1C | ? | -0.3% | -6.9% | 1.1% | 1.2% | 11.2µM*
CC1CCCN(C(=S)NCCc2ccccc2)C1 (stereo not drawn) | -0.5% | -3.9% | 8.0% | 2.3% | -1.6% | ?
CCOC(=O)CCC(=O)Nc1cc(S(=O)(=O)N2CCOCC2)ccc1N1CCCCC1 | . | -1.1% | . | . | 1.0% | .
Cc1cc(O)c(-c2cc(O)c(C)cc2O)cc1O | ? | -11.6% | 2.51µM* | ? | -0.8% | 7.08µM*
COC(=O)c1ccc2nc(Nc3nc4c(F)cc(F)cc4s3)sc2c1 | 1.12µM* | 31.6µM* | -23.1% | 5.6% | ? | 0.316µM*
